Test results as given in the supplement of paper PMC11732987, “Enantioselective OTUD7B fragment discovery through chemoproteomics screening and high-throughput optimisation” (Communications Chemistry, 2025).

Experiments:
Test in all cases: log2 ratio of Biotin-Ahx-Ub-VS probe labelling (fragment/DMSO); higher = less target engagement (more negative = stronger competition), active = hit call of the paper (q ≤ 0.05, log2 ratio ≤ -1)
Conditions in all cases: compound concentration: 200 uM; treatment time: 3 h
[1] = biological target: T1, OTUD6B (UniProt Q8N6M0)
T1 sequence (whole entry): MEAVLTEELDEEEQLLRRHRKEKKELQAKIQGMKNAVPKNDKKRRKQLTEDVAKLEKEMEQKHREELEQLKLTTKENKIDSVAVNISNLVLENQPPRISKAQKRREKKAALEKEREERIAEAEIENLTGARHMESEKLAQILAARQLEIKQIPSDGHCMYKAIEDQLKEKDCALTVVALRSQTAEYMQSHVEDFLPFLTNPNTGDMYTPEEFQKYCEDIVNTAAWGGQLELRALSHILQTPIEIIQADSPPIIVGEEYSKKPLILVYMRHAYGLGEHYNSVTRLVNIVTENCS
Summary of the method: (§1)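 Average log2 ratios of fragment over vehicle were obtained by unpaired t-test from global-median-normalised Spectronaut label-free quantities. Proteins with ≥2 unique peptides were included. HEK293T lysate (495 µg per sample) was treated in triplicate with fragment at 200 µM or vehicle for 3 h, then with Biotin-Ahx-Ub-VS at 0.5 µM final for 1 h, and labelled DUBs were NeutrAvidin-enriched and run by diaPASEF LC-MS/MS.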

[2] = biological target: T2, OTUD7B (UniProt Q6GQQ9)
T2 sequence (whole entry): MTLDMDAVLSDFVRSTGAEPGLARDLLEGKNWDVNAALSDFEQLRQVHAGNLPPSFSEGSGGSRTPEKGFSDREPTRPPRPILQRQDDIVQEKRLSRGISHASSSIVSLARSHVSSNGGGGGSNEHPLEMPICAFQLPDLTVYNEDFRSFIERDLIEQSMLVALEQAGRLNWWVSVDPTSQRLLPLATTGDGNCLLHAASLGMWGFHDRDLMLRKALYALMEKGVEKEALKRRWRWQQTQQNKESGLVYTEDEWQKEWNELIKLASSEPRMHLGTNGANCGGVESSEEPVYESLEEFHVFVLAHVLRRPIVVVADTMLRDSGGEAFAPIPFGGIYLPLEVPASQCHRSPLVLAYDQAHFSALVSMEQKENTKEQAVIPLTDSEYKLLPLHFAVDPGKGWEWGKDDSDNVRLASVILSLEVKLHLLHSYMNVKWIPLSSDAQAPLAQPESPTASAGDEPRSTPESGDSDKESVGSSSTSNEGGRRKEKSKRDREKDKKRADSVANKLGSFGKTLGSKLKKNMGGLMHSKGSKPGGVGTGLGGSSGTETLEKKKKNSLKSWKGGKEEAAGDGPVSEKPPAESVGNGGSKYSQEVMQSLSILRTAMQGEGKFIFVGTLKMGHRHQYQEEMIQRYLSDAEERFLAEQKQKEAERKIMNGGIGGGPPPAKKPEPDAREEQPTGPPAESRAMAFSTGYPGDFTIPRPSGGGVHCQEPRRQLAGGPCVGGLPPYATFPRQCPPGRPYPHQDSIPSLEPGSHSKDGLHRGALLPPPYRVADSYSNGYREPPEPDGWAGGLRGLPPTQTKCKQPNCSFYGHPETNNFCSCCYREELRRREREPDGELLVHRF
Summary of the method: as §1

[3] = biological target: PRPF8 (UniProt Q6P2Q9)
Summary of the method: as §1

[4] = biological target: T3, PSMD7 (UniProt P51665)
T3 sequence (whole entry): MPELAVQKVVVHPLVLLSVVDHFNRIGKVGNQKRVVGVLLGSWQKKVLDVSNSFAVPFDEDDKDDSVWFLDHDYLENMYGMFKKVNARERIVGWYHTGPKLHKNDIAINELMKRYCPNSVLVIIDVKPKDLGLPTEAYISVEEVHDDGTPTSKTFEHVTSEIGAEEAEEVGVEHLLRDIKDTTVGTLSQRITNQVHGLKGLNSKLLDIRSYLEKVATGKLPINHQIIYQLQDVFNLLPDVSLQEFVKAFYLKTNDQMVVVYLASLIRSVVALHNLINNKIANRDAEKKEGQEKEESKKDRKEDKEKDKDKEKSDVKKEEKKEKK
Summary of the method: as §1

[5] = biological target: UCHL1 (UniProt P09936)
UCHL1, sequence (P09936 whole entry, looked up): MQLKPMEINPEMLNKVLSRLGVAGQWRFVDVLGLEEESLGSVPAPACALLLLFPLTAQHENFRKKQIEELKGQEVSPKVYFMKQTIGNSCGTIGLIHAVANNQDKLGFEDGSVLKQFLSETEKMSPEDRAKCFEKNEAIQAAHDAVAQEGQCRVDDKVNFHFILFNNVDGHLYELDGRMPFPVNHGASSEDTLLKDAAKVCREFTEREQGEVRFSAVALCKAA
Summary of the method: as §1

[6] = biological target: T4, UCHL3 (UniProt P15374)
T4 sequence (whole entry): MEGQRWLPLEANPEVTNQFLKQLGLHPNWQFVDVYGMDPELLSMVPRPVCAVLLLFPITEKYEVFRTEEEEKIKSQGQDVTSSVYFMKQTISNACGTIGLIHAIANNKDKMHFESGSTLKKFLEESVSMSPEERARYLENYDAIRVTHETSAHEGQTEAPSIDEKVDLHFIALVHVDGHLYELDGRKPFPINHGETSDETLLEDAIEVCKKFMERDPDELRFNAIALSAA
Summary of the method: as §1

[7] = biological target: T5, UCHL5 (UniProt Q9Y5K5)
T5 sequence (whole entry): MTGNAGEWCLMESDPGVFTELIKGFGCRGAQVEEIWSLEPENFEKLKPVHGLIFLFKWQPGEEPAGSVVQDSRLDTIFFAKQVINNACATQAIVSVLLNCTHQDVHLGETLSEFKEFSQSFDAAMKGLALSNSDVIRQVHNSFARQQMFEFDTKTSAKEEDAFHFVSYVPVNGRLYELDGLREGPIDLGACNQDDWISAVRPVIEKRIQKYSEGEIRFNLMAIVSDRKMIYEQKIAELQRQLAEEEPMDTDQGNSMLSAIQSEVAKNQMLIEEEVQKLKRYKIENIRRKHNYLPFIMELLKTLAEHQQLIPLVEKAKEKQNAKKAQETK
Summary of the method: as §1

[8] = biological target: USP10 (UniProt Q14694)
USP10, sequence (Q14694 whole entry): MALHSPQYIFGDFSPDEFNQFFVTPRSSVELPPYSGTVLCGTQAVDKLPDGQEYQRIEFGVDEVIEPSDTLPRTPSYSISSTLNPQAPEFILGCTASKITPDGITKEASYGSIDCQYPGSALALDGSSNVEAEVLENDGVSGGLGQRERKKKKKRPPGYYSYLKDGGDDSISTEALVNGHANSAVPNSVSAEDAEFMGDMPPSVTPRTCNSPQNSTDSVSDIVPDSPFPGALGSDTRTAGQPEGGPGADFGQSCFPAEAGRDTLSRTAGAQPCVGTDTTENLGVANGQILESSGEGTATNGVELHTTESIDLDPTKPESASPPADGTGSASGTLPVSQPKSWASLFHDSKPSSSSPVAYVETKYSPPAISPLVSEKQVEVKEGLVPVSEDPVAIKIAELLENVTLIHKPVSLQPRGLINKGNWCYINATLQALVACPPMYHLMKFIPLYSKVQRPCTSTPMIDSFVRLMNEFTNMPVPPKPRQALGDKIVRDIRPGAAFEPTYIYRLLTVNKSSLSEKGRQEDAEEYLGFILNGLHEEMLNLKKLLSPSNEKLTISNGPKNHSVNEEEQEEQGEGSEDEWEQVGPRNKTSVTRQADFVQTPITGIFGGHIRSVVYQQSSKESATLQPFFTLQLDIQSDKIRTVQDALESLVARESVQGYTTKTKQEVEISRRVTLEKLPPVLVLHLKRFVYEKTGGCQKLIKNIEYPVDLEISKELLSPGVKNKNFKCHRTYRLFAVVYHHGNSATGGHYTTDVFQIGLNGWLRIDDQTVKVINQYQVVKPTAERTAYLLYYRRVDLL
Summary of the method: as §1

[9] = biological target: T6, USP15 (UniProt Q9Y4E8)
T6 sequence (whole entry): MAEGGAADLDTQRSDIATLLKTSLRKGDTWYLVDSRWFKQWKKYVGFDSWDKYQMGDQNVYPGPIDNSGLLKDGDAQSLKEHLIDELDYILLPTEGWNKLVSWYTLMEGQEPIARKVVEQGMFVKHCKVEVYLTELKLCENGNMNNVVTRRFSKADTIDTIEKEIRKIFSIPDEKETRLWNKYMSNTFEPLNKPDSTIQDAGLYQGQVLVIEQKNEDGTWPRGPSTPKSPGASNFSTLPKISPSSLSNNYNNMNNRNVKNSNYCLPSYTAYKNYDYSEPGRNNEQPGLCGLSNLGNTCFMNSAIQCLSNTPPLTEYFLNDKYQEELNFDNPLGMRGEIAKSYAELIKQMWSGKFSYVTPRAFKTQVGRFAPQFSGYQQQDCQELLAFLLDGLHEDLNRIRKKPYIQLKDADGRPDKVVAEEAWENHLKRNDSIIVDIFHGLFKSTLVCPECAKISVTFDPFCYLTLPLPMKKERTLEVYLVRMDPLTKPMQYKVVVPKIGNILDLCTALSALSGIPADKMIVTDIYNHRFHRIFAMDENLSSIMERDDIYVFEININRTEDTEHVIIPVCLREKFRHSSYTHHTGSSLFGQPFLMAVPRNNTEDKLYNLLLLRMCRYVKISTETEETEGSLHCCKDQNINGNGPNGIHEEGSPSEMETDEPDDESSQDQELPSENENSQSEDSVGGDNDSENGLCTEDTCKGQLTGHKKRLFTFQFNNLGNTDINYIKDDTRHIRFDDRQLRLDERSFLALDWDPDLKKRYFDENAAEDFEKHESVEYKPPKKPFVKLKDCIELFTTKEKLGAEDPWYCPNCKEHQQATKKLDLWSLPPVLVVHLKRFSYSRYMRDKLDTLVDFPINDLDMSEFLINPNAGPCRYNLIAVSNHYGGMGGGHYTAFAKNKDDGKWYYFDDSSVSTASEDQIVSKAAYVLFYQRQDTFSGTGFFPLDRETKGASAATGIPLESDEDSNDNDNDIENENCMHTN
Summary of the method: as §1

[10] = biological target: USP16 (UniProt Q9Y5T5)
USP16, sequence (Q9Y5T5 whole entry, looked up): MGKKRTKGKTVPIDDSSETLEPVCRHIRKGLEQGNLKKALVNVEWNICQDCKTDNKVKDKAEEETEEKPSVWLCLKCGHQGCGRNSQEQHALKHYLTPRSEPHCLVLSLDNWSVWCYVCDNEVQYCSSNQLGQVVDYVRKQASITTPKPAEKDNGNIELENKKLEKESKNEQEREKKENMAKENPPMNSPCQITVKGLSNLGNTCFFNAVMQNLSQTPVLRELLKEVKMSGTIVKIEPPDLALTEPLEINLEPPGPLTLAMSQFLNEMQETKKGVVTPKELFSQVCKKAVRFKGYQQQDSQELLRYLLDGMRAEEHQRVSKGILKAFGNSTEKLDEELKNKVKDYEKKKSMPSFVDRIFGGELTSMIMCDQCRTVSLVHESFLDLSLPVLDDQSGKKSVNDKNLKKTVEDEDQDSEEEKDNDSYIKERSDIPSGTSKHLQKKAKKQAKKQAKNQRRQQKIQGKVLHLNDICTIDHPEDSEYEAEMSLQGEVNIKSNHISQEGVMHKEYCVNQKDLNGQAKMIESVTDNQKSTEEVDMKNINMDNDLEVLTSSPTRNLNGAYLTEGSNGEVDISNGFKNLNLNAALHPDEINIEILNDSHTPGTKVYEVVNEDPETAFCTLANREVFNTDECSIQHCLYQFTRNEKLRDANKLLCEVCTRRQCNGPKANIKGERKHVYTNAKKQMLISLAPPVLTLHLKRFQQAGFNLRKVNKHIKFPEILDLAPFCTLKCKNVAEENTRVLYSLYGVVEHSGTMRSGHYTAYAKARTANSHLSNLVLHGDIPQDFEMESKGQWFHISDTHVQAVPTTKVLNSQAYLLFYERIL
Summary of the method: as §1

Measured: log2 ratio of Biotin-Ahx-Ub-VS probe labelling

O=C(CCl)Nc1cccc2ncccc12
active: [2] -1 | [5] -1.25
inactive: [1] -0.0779 | [3] -0.308 | [4] -0.0733 | [6] 0.101 | [7] -0.321 | [8] 0.0543 | [9] -0.178 | [10] 0.52
